Bioassay records from PubChem.
GLP1R ag: agonists of human GLP-1 receptor | P43220 | HEK293 GLP-1R CRE-luciferase, luminescence, 4-6 h; cells express a hypersensitive GLP-1R form | Potency, µM (titrated, usually from 45.6 µM), for inactives: at the highest dose activation, hits mostly activators | 380,000 tested, 0.007% active | AID 624172; note: potency is the fitted concentration of half-maximal effect; % of control where 0% means no effect
GLP-1R inv ag: inverse agonists of human GLP-1 receptor | P43220 | HEK293 GLP-1R CRE-luciferase, luminescence, 24 h; GLP-1R form is constitutively active | Potency, µM (titrated, usually from 38.3 µM), for the others: at the top dose activity change, negative = inhibition, actives largely listed as inhibitors | 410,000 tested, 1.6% active; note: potency is the fitted concentration of half-maximal effect; % is set by controls: 0 for no effect and ±100 for the full control effect; nearly all actives have a fitted effect of over 55% in size
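Constitutively active GLP-1R drives a cAMP-responsive luciferase in stably transfected HEK293 cells; test compounds are added after overnight (12 h) attachment and left 24 hr, and signal loss in luminescence marks inhibition.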
DRD3 antagonist: antagonists of human D3 dopamine receptor. P35462. D3R cells, DiscoveRx beta-arrestin luminescence, antagonist mode; hits give low values. AID 652054. max response, negative = inhibition, %. 360,000 tested, 2.5% active; in the data active = max response below about -50%; inconclusive = no clear call, values can overlap the other calls; note: % is set by controls: 0 for no effect and ±100 for the full control effect
Target sequence (P35462 whole entry, looked up): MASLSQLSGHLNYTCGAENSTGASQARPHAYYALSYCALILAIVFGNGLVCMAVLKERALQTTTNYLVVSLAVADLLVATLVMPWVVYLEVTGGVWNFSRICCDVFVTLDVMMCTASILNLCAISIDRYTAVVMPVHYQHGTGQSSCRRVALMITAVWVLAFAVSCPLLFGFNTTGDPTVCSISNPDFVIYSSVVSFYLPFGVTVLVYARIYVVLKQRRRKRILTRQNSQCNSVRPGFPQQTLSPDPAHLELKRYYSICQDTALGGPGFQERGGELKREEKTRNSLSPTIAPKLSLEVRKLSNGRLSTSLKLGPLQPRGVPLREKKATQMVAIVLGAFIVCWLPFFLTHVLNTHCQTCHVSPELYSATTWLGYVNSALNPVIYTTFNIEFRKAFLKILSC
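Cells expressing the human receptor were seeded at 1500 cells/well, incubated overnight at 37 degrees C in 5% CO2, then exposed to library compounds with dopamine controls for 90 minutes at 37 degrees C before luminescent detection.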
DRD3 agonist: agonists of human D3 dopamine receptor. D3R DiscoveRx beta-arrestin cells, luminescence, 90 min. 410,000 tested, 0.58% active. P35462. max activation, %; in the data active = max activation above about 30%; note: 0% is about no effect
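Cells at 1500/well, incubated overnight, then treated with pinned compounds (dopamine as control) for 90 min at 37 degrees C. DiscoveRx reagent added for 30 - 60 minutes at room temperature; luminescence read.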
Active calls of the source: *; ? = inconclusive; nt = no result given. Compounds with a hit are over-represented: about 4.3% of the library has one in this group of screens. Unless noted, calls come from the whole dose curve; as a rule, active = well fitted curve in the direction sought with a large enough effect; inconclusive = small, poorly fitted or top-dose-only effect, or another doubt; inactive = no such curve, though single readings can be large; an effect the other way counts as inactive or inconclusive.

SMILES | GLP1R ag | GLP-1R inv ag | DRD3 antagonist | DRD3 agonist
CC1CC(C)CN(S(=O)(=O)c2ccc(NC(=O)CN3CCCCCC3)cc2)C1 (configuration not stated) | 11% | 11µM* | -13 | -20
Cn1c(=O)[nH]c(=O)c2c1nc(SCCN1CCCCC1)n2CCCc1ccccc1 | -5% | -2% | -68* | 3
CCCCCCC(=O)O[C@@H]1CC[C@H]2[C@@H]3CCc4cc(O)ccc4[C@H]3CC[C@]12C | 1% | nt | nt | nt
Cc1cc(Cl)c(OCCCNCc2ccccc2)c(Br)c1 | 7% | 0% | -62* | -11
O=C1OC(c2ccccc2)=C/C1=C/N1CCOCC1 | -5% | 23% | -55* | -7
O=C(NCCCN1CCN(c2cccc(Cl)c2)CC1)c1ccc2nc(Cc3ccccc3)oc2c1 | nt | ? | nt | -7
CCCCOC(=O)c1ccc(NS(=O)(=O)c2c(C)nc3scc(C)n3c2=O)cc1 | nt | -4% | nt | 36*
CCOc1ccc(CCNC(=O)CCCn2c(=O)c3cccn3c3cccnc32)cc1 | nt | 5% | nt | 6
COC(=O)c1c(NC(=O)CSc2nc3ccccc3c(=O)n2Cc2ccco2)sc(C)c1C | 2% | 16% | 18 | 7
Cc1nc2nc(SCc3ccccc3)[nH]n2c(=O)c1C | -2% | 13% | 28 | -1
O=C(CCc1ccc(S(=O)(=O)NC2CCCCC2)cc1)Nc1ccccc1 | -4% | ? | -6 | 1
CCN(CCCNC(=O)c1cc2cc3ccc(OC)cc3nc2s1)c1ccccc1 | nt | 4% | nt | 3
C[C@@H](CO)NC(=O)[C@H]1O[C@@H](n2ccc(=O)[nH]c2=O)[C@H](O)[C@@H]1O | 1% | 5% | 9 | 8
Cc1ccc(CN2CCCC(CO)(Cc3ccccc3C)C2)s1 (configuration not stated) | 8% | 8.9µM* | 0 | -14
O=C(NCc1ccccc1F)C1CCCN(C(=O)N2CCOc3ccccc32)C1 (configuration not stated) | nt | -5% | nt | -5
COc1ccc(NC(=O)CCN2CCN(CCO)CC2)c(OC)c1 | nt | -6% | nt | -17
CC(C)(C)OC(=O)[C@H](Cc1ccccc1)NC(=O)c1nc[nH]c1C(=O)N1CCN(C(=O)OC(C)(C)C)CC1 | -3% | 4.5µM* | 13 | 13
Cc1cccc(C(=O)O[C@H]2[C@H](Cc3ccccc3)NS(=O)(=O)[C@H]3CC4C=C[C@]23O4)c1 | 0% | -8% | 4 | 12
CCCCCCSc1cc(-c2nc3cnccn3c2NCCCC)ccc1OC | 0% | ? | 185 | 104*
COc1ccccc1NC(=O)c1nc(S(=O)(=O)Cc2ccccc2)ncc1Cl | -1% | 5% | -89* | -32
CC(=O)OCCNc1cc(SCc2ccco2)c2nonc2c1[N+](=O)[O-] | -53% | ? | ? | -1
CC(C)Cn1cc(NC(=O)N2CCN(c3cccc(Cl)c3)CC2)c2ccccc2c1=O | -3% | ? | nt | -3
Cc1ccc(C)c(NC(=O)CCc2c(C)n(C)c3cc(-c4ccccc4C)nn3c2=O)c1 | nt | 2% | nt | -2
CCCCOc1cccc(C2c3c(-c4cc(C)ccc4O)n[nH]c3C(=O)N2CCOC)c1 (configuration not stated) | nt | ? | nt | 42*
Cc1ccc(CNC(=O)c2c3c(nc4ccccc24)C(=O)N(C2CCCCC2)C3)cc1 | nt | 11µM* | nt | 10
SMILES | GLP1R ag | GLP-1R inv ag | DRD3 antagonist | DRD3 agonist
Cc1cccc(N2CCN(Cc3nc(-c4cccc(Cl)c4)oc3C)CC2)n1 | 16% | ? | ? | -12
Cc1ccc2nc3n(c2c1)CCCN3 | 0% | -10% | -59* | 0
Cn1c(Cn2nnc3ccccc32)nnc1SCC(=O)N1c2ccccc2Sc2ccccc21 | 4% | ? | -55* | -22
Cc1cc(C(=O)CN2C(=O)NC3(CCCc4sccc43)C2=O)c(C)n1-c1ccccc1 (configuration not stated) | 1% | ? | 0 | -5
COc1ccccc1NS(=O)(=O)c1cc(NC(=O)CCC(=O)c2cccs2)ccc1Cl | 8% | ? | -9 | 12
CN1C(=O)[C@@H]2[C@H](C1=O)[C@@H]1C(=O)Nc3ccccc3C(=O)N1[C@@H]2c1ccc(F)cc1 | -1% | -3% | 1 | 0
O=C(COc1ccccc1O)NCCN1CCOCC1 | 5% | 10% | -1 | -15
COC(=O)c1ccc(NC(=O)c2c(NCc3cccc(F)c3)sc3c2CCCC3)cc1 | nt | ? | nt | -11
Cc1cccc(CC(C)NC(=O)c2cc(COc3ccc(C)c(C)c3)on2)n1 (configuration not stated) | 4% | 10µM* | ? | -13
COCCNC(=O)C1CCCN(C(=O)Cc2cccc3ccccc23)CC1 (configuration not stated) | 1% | 6% | -102* | -11
CN(C)CCCC1Sc2ccccc2Sc2ccccc21 (configuration not stated) | 1% | ? | -69* | -40
